Experimental data taken from PubChem BioAssay (NCATS).
Several values for one entry are separate records, joined by “and”; a condition that tells them apart may be missing. Equal values may be shown once. Records with an inconclusive call do not appear. Activity calls are given as the source filed them. Unless noted, the call rests on the fitted dose curve; in most records, active means well fitted curve in the direction sought with a large enough effect; inconclusive means small, poorly fitted or top-dose-only effect, or another doubt; inactive means no such curve, though single readings can be large; an effect the other way counts as inactive or inconclusive.

Experiments:
[1] = Cell Viability - BJ (AID 421; calls by dose curve;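 further: potency means the concentration at half of the fitted maximal effect; cells exposed to compound for 40 hours at 37 °C before readout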); details: BJ fibroblast viability, qHTS
In short: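 Quantitative HTS: ATP depletion in BJ cells after 40 hr compound exposure in complete culture medium, detected with CellTiter-Glo; AC50 from standard Hill fits.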

[2] = Cell Viability - Jurkat (AID 426;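 active means dose-dependent loss of cell ATP signal giving a full or clear fitted curve, ranked by lower potency value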;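 further: potency means the concentration at half of the fitted maximal effect; cells exposed to compound for 40 hours at 37 °C before ATP read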); details: qHTS
In short: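 Seed 5000 Jurkat E6-1 cells/well; add compound; incubate 40 hr at 37 °C; add CellTiter-Glo; wait 20 min at room temperature; read luminescence. Fit concentration-response with Hill equation for AC50.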

[3] = Cell Viability - Hek293 (AID 427;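 active means compounds whose dose-response curve shows a full or clear partial loss of cell viability, called from curve shape rather than a numeric limit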;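 further: potency means the concentration at half of the fitted maximal effect; cells exposed to compound for 40 hours at 37 °C before reading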); details: qHTS
In short: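 AC50 values derive from Hill-modelled concentration-response of ATP-based luminescence, normalized between DMSO-only and 100 uM tamoxifen controls. Cells were exposed in complete culture medium for 40 hr at 37 °C before detection.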

[4] = Cell Viability - HepG2 (AID 433; calls by dose curve;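 further: potency means the concentration at half of the fitted maximal effect; cells exposed to compound for 40 hours; potency for ATP loss meaning cytotoxicity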); details: qHTS
In short: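 Cytotoxicity read as ATP loss (CellTiter-Glo luminescence) after 40 hr compound exposure of HepG2, 1500 cells/well, 37 °C. AC50 by Hill equation; 0% set by DMSO, 100% inhibition by 100 uM tamoxifen.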

[5] = Cell Viability - SK-N-SH (AID 435; calls by dose curve; further: potency means the concentration at half of the fitted maximal effect); details: SK-N-SH neuroblastoma cell viability qHTS
In short: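 qHTS cytotoxicity: CellTiter-Glo ATP luminescence after 40 h compound exposure of human neuroblastoma SK-N-SH cells at 37 °C. AC50 derived by Hill-equation fitting, with DMSO as basal and 100 uM tamoxifen as full inhibition.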

[6] = Cell Viability - Renal Proximal Tubule (AID 545); details: renal proximal tubule cells viability; series mostly up to 91.7 µM;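 further: cells exposed to compound for 40 hours; 0% = DMSO only and -100% = 100 µM tamoxifen; nearly all actives have a fitted effect of over 40% in size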
In short: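 Viability taken as intracellular ATP (CellTiter-Glo luminescence) after 40 hr, 37 °C compound treatment of primary proximal tubule cells from rat kidney, 1000 cells/well; Hill-equation fits of qHTS concentration-response data gave AC50.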

[7] = Cellular Toxicity (caspase-3) MRC-5 (AID 659); details: MRC-5 cells, luminescence, normalized: DMSO 0%, 10 µM staurosporine 100%; series mostly up to 91.7 µM
In short: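 Luminescence from caspase-cleaved aminoluciferin substrate (Caspase-Glo 3/7, 1 hr RT) reports caspase 3/7 activity in MRC-5 lung fibroblasts after 16 hr compound exposure. Normalized to DMSO basal and 10 uM staurosporine as 100%; AC50 from Hill fits.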

[8] = Cellular Toxicity (caspase-3) N2a (AID 665); details: N2a cells, luminescence, normalized: DMSO 0%, 10 µM staurosporine 100%; series mostly up to 92.2 µM;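 further: compound exposure lasted 16 h at 37 °C before readout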
In short: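 Plated mouse neuroblastoma N2a cells received titrated compounds for 16 h in complete medium. Caspase activity was then detected with a peptide-aminoluciferin luminescent reagent.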

[9] = Cellular Toxicity (caspase-3) Renal Proximal Tubule (AID 667); details: renal proximal tubule cells; series mostly up to 91.7 µM;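 further: cells exposed to compound for 16 hours at 37 °C before detection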
In short: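 Caspase 3/7 activation measured by luminescent aminoluciferin release in primary rat proximal tubule cells after 16 hr compound exposure at 37 °C. AC50 from Hill-fitted concentration-response, scaled between DMSO and 10 uM staurosporine.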

[10] = MultiTox-Fluor Cytotoxicity Assay - LYMP1-002 - Live Cells (AID 955); details: LYMP1-002 lymphoblastoid live-cell protease fluorescence viability; series mostly up to 46.1 µM; further: on the % scale 0 is the no-effect control and ±100 the full control effect
In short: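 Cytotoxicity in the human lymphoblastoid line LYMP1-002 is measured as loss of live-cell protease activity after 16 h treatment in complete culture medium. AC50 is derived from Hill-equation fits of qHTS concentration-response data.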

[11] = MultiTox-Fluor Cytotoxicity Assay - LYMP1-003 - Live Cells (AID 962); details: LYMP1-003 lymphoblastoid cells, MultiTox-Fluor live-cell protease fluorescence; series mostly up to 92.2 µM;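 further: 0% = DMSO only and full loss = 92 µM tetraoctylammonium bromide; cytotoxic hits lower the live-cell protease signal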
In short: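 Cells plated at 2500 per well and incubated 5 hr; compounds added and incubated 16 hr at 37 C; MultiTox-Fluor reagent added for 60 min at room temperature; fluorescence of liberated AFC measured at 405/510 nm.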

[12] = Cell Viability - LYMP1-003 - Assay at 24 hr (AID 963); details: LYMP1-003 lymphoblastoid cell viability; series mostly up to 92.2 µM;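 further: plate controls were DMSO only for no effect and tetraoctylammonium bromide positive control for full effect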
In short: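 Acute toxicity in LYMP1-003 lymphoblastoid cells: 24 hr compound treatment at 37 C, ATP measured with CellTiter-Glo after 30 min at room temperature. AC50 derived by fitting the Hill equation to qHTS titrations.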

[13] = Cell Viability - LYMP2-021 (AID 974); details: LYMP2-021 lymphoblastoid cells viability; series mostly up to 92.2 µM;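 further: compound exposure lasts 24 hours at 37 °C; on the % scale 0 is the no-effect control and ±100 the full control effect; nearly all actives have a fitted effect of over 55% in size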
In short: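 Concentration-response cytotoxicity in a human lymphoblastoid line: 24 hr treatment at 37 C in complete culture medium, tetraoctylammonium bromide as positive control, luminescent ATP quantitation as viability measure.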

[14] = Cell Viability - LYMP2-007 (AID 979); details: LYMP2-007 lymphoblastoid cell viability; series mostly up to 92.2 µM;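 further: cells exposed to compound for 24 h before reading; 0% = DMSO only and the negative end = 92 µM tetraoctylammonium bromide; nearly all actives have a fitted effect of over 60% in size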
In short: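 Acute toxicity is scored as a concentration-dependent fall in intracellular ATP in human lymphoblastoid cells treated 24 hr at 37 C, measured by luciferase luminescence; Hill-equation modelling yields AC50.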

[15] = Cell Viability - LYMP2-016 (AID 984); details: LYMP2-016 lymphoblastoid cell viability, qHTS; series mostly up to 92.2 µM;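 further: cells exposed to compound for 24 hours at 37 °C; on the % scale 0 is the no-effect control and ±100 the full control effect; nearly all actives have a fitted effect of over 55% in size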
In short: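 Cytotoxicity was scored by luminescent ATP content (CellTiter-Glo) after 24 h compound exposure at 37 C of a human lymphoblastoid line at 2500 cells/well. Concentration-response data were fitted to the Hill equation for AC50.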

[16] = Cell Viability - LYMP2-018 (AID 985); details: LYMP2-018 lymphoblastoid cells, viability (qHTS); series mostly up to 92.2 µM;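 further: compound exposure lasted 24 hr at 37 °C; plate controls were DMSO only for no effect and tetraoctylammonium bromide at 92 µM for full effect; nearly all actives have a fitted effect of over 50% in size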
In short: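 Acute cytotoxicity is scored as a concentration-dependent drop in intracellular ATP after 24 hr exposure of the lymphoblastoid line in complete culture medium, measured by luciferase luminescence. Potency is expressed as AC50 from Hill modelling.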

[17] = Cell Viability - LYMP2-020 (AID 986); details: series mostly up to 92.2 µM;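 further: plate controls were DMSO only for no effect and tetraoctylammonium bromide at 92 µM for full effect; nearly all actives have a fitted effect of over 55% in size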
In short: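 Acute cytotoxicity in a human lymphoblastoid line is scored as a concentration-dependent fall in cellular ATP after 24 hr at 37 C in complete medium. The positive control is tetraoctylammonium bromide, and potency is given as Hill-fit AC50.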

[18] = qHTS Assay for Identification of Small Molecule Inducers of Hypoxia Response (AID 2120; active means well fitted curve in the direction sought with a large enough effect in the signal ratio, with a control signal flat, not every such curve was filed as active; the % refers to the signal ratio; further: 0% is about no effect); details: hypoxia response reporter cells, beta-lactamase ratio readout; series mostly up to 104 µM
In short: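 Induction of beta-lactamase reporter activity was measured in CellSensor HRE-bla ME-180 cells after 17 h compound treatment at 37 degrees C, using CCF4 substrate and the 460nm/530nm emission ratio to derive AC50 values.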

[19] = qHTS assay for small molecule agonists of the antioxidant response element (ARE) signaling pathway measured by Nrf2-dependant transcriptional activity - cell viability counter screen (AID 720653; active means well fitted curve in the direction sought with a large enough effect in the repeat runs; an effect the other way counts as inactive or inconclusive; further: on the % scale 0 is the no-effect control and ±100 the full control effect); details: ARE-bla HepG2 viability, CellTiter-Glo ATP luminescence, 16 h; hits give low values
In short: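 ARE-bla HepG2 cells (2,000/well) rested 5 hrs at 37C/5% CO2, then exposed to compounds in DMSO for 16 hrs. Viability was read in the same wells as intracellular ATP by luminescence, 30 min at room temperature after reagent addition.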

[20] = qHTS assay for cell viability of HEK293 cells (AID 743288); details: ATP luminescence (CellTiter-Glo), 18 h, hits give low values; further: on the % scale 0 is the no-effect control and ±100 the full control effect; nearly all actives have a fitted effect of over 50% in size
In short: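 Total intracellular ATP, measured with a luciferase-coupled reagent, indicates the number of viable HEK293 cells. Exposure to test chemicals lasts 18 h at 37 C in 1,536-well format at 2,000 cells/well.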

CCCN(CCC)c1c([N+](=O)[O-])cc(C(F)(F)F)cc1[N+](=O)[O-]
inactive: Potency [1] > 92 µM | Potency [2] > 92 µM | Potency [3] > 92 µM | Potency [4] > 92 µM | Potency [5] > 92 µM | outcome [6] | outcome [7] | outcome [8] | outcome [9] | outcome [10] | outcome [11] | outcome [12] | Potency [13] | Potency [14] | Potency [15] | Potency [16] | Potency [17] | Potency [18] | max response [19] -5.66% and -9.4% | max response [20] 12.8% and -6.09%

NC1CCC(CC2CCC(N)CC2)CC1 (centres undefined)
inactive: Potency [1] > 92 µM | Potency [2] > 92 µM | Potency [3] > 92 µM | Potency [4] > 92 µM | Potency [5] > 92 µM | outcome [6] | outcome [7] | outcome [8] | outcome [9] | outcome [10] | outcome [11] | outcome [12] | Potency [13] | Potency [14] | Potency [15] | Potency [16] | Potency [17] | Potency [18] | max response [19] -9.14% and 3.44% | max response [20] 7.87% and 2.31%

CNC(=O)O/N=C/C(C)(C)S(C)=O (centres undefined)
inactive: Potency [1] > 92 µM | Potency [2] > 92 µM | Potency [3] > 92 µM | Potency [4] > 92 µM | Potency [5] > 92 µM | outcome [6] | outcome [7] | outcome [8] | outcome [9] | outcome [10] | outcome [11] | outcome [12] | Potency [13] | Potency [14] | Potency [15] | Potency [16] | Potency [17] | Potency [18] | max response [19] 1.76% and 2.37% | max response [20] 0.711% and -4.36%

CC(C)(C)C(O)(CCc1ccc(Cl)cc1)Cn1cncn1 (centres undefined)
inactive: Potency [1] > 92 µM | Potency [2] > 92 µM | Potency [3] > 92 µM | Potency [4] > 92 µM | Potency [5] > 92 µM | outcome [6] | outcome [7] | outcome [8] | outcome [9] | outcome [10] | outcome [11] | outcome [12] | Potency [13] | Potency [14] | Potency [15] | Potency [16] | Potency [17] | Potency [18] | max response [19] -4.58% and -0.482% | max response [20] -1.87% and -20%

Cc1coc2c1CCC(C)C2 (centres undefined)
inactive: Potency [1] > 92 µM | Potency [2] > 92 µM | Potency [3] > 92 µM | Potency [4] > 92 µM | Potency [5] > 92 µM | outcome [6] | outcome [7] | outcome [8] | outcome [9] | outcome [10] | outcome [11] | outcome [12] | Potency [13] | Potency [14] | Potency [15] | Potency [16] | Potency [17] | Potency [18] | max response [19] -1.7% | max response [20] 2.25%

C=C(C)CCl
inactive: Potency [1] > 92 µM | Potency [2] > 92 µM | Potency [3] > 92 µM | Potency [4] > 92 µM | Potency [5] > 92 µM | outcome [6] | outcome [7] | outcome [8] | outcome [9] | outcome [10] | outcome [11] | outcome [12] | Potency [13] | Potency [14] | Potency [15] | Potency [16] | Potency [17] | Potency [18] | max response [19] -2.48% | max response [20] -1.82%

ClP(Cl)(Cl)(Cl)Cl
inactive: Potency [1] > 92 µM | Potency [2] > 92 µM | Potency [3] > 92 µM | Potency [4] > 92 µM | Potency [5] > 92 µM | outcome [6] | outcome [7] | outcome [8] | outcome [9] | outcome [10] | outcome [11] | outcome [12] | Potency [13] | Potency [14] | Potency [15] | Potency [16] | Potency [17] | Potency [18] | max response [19] -1.82% | max response [20] -14.3%

C=CC(=O)OCC(CC)CCCC (centres undefined)
inactive: Potency [1] > 92 µM | Potency [2] > 92 µM | Potency [3] > 92 µM | Potency [4] > 92 µM | Potency [5] > 92 µM | outcome [6] | outcome [7] | outcome [8] | outcome [9] | outcome [10] | outcome [11] | outcome [12] | Potency [13] | Potency [14] | Potency [15] | Potency [16] | Potency [17] | Potency [18] | max response [19] -8.13% and 5.16% | max response [20] 1.71% and -12.5%

CCCBr
inactive: Potency [1] > 92 µM | Potency [2] > 92 µM | Potency [3] > 92 µM | Potency [4] > 92 µM | Potency [5] > 92 µM | outcome [6] | outcome [7] | outcome [8] | outcome [9] | outcome [10] | outcome [11] | outcome [12] | Potency [13] | Potency [14] | Potency [15] | Potency [16] | Potency [17] | Potency [18] | max response [19] -3.32% | max response [20] -3.65%

CCCCNC(=O)n1c(NC(=O)OC)nc2ccccc21
active: Potency [2] 3.28 µM
inactive: Potency [1] > 92 µM | Potency [3] > 92 µM | Potency [4] > 92 µM | Potency [5] > 92 µM | outcome [7] | outcome [8] | outcome [9] | outcome [10] | outcome [11] | outcome [12] | Potency [13] | Potency [14] | Potency [15] | Potency [16] | Potency [17] | Potency [18] | max response [19] 2.42% and 7.38% | max response [20] -16.4% and -17.6%

c1ccc(OCC2CO2)cc1 (centres undefined)
inactive: Potency [1] > 92 µM | Potency [2] > 92 µM | Potency [3] > 92 µM | Potency [4] > 92 µM | Potency [5] > 92 µM | outcome [6] | outcome [7] | outcome [8] | outcome [9] | outcome [10] | outcome [11] | outcome [12] | Potency [13] | Potency [14] | Potency [15] | Potency [16] | Potency [17] | Potency [18] | max response [19] 0.104% | max response [20] 5.64%
